# TDP-43 yeast inh – inhibitors of TDP-43 toxicity in yeast; TDP-43 expressing yeast growth rescue, BacTiter-Glo, 24 h; 410,000 compounds, 1.8% hits; Potency, µM (titrated, usually from 46.1 µM), most hits filed as activators; further: nearly all actives have a fitted effect of over 50% in size
#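 Yeast cells expressing TDP-43 under galactose induction are exposed to compounds for 24 hr at 30 deg C. BacTiter-Glo luminescence measures growth, so protective compounds score as activators.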
# Abeta yeast res – compounds reversing amyloid beta toxicity in yeast; yeast expressing A-beta42, growth rescue, OD600, 48 h; response scale: 0% DMSO, 100% iron-clioquinol control; Potency, µM (titrated, usually from 46.1 µM), usual class: activators; 410,000 compounds, 0.063% hits; AID 1347071; further: nearly all actives have a fitted effect of over 55% in size
#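 Yeast A-beta toxicity model in growth medium with pinned compounds, 48 h at 30 C; growth read as absorbance at 600 nm. Normalized to FeCl3/clioquinol equimolar mix (positive) and DMSO (negative).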
# MmCpn inh – blocks the Methanococcus maripaludis chaperonin Mm-Cpn; AID 504842; Potency, µM (titrated, usually from 76.9 µM), usual class: inhibitors; 330,000 compounds, 0.031% hits; purified Mm-Cpn ATPase, ADP Transcreener TR-FRET; further: nearly all actives have a fitted effect of over 80% in size
#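 Quantitative HTS used 25 nM Mm-CPN and 10 uM ATP in magnesium/KCl Tris buffer, pH 7.4, with 1 mM DTT. Hydrolysis ran 30 min at 37°C; ADP was read by HTRF.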
# CCT chaperon mod – cytosolic chaperonin activity modulation | purified chaperonin ATPase assay, HTRF ADP detection, 30 min | 360,000 compounds, 0.3% hits | activity change, % (concentration not given with the values), hits read low; in the data active means activity change below about -30%
#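 ATPase activity: ADP formed was measured by HTRF Transcreener (665/615 nm ratio) after 30 min at 37 deg C with 10 uM ATP. Compounds screened at one 76 uM concentration against 40 or 20 nM TRiC in Tris pH 7.4/KCl/MgCl2/DTT buffer.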
# FUS suppressor – FUS proteinopathy suppression in yeast; Potency, µM (highest dose often 76.6 µM), most hits filed as activators; S. cerevisiae FUS-expressing, growth rescue, OD600, 24 h; 390,000 compounds, 0.24% hits; further: nearly all actives have a fitted effect of over 55% in size
#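 Yeast FUS proteinopathy model; galactose-induced FUS (2%), starting OD 0.005. Cpds in dilution series, 24hr, 30C, 99% humidity. Abs 600 nm growth. Pos ctrl CP55940 (top 92uM final); neg ctrl DMSO.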
# aSyn yeast inh – alpha-synuclein toxicity inhibition in yeast. Yeast expressing alpha-synuclein, growth rescue, BacTiter-Glo, 24 h. Potency, µM (highest dose often 46.1 µM), most hits filed as activators. 370,000 compounds, 0.14% hits; further: nearly all actives have a fitted effect of over 65% in size
#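 Screening used galactose-induced yeast with toxic alpha-synuclein levels, exposed to compound for 24 hr at 30 deg C. Cell growth, read with BacTiter-Glo luminescence, gave the measured signal.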
# Numbers stand for hits; n = inactive; u = inconclusive; x = no result given; [ ] = dose if it differs, or a comment. The list is not random: actives were taken first. Their share in the collection is about 2.3%. Unless noted, the call rests on the fitted dose curve; in most records, active means well fitted curve in the direction sought with a large enough effect; inconclusive means small, poorly fitted or top-dose-only effect, or another doubt; inactive means no such curve, though single readings can be large; an effect the other way counts as inactive or inconclusive.
SMILES,TDP-43 yeast inh,Abeta yeast res,MmCpn inh,CCT chaperon mod,FUS suppressor,aSyn yeast inh
Cc1ccccc1OCCCCn1c(CCNC(=O)C(C)(C)C)nc2ccccc21,n,u,x,x,n,x
COCc1c(C(=O)N2CCN(Cc3nc4ccccc4s3)CC2)oc2ccccc12,n,n,n,n,x,n
CNC(=O)c1ccc2c(c1)N(Cc1cc(C)ccc1C)C(=O)c1ccccc1S2,16µM,n,x,x,u,x
CC1=C(C(=O)NCc2ccc(Cl)cc2)C2(CCC(C)CC2)OC1=O (stereo not given),u,n,n,n,n,n
CN(Cc1ccc(Cl)cc1)C(=O)CCl,16µM,n,n,n,n,n
Cc1ccc(N2C(=O)CC(Sc3nccc(C)n3)C2=O)cc1 (stereo not given),n,n,n,-53.3,n,n
CC(=O)C1(C(=O)N2CCOCC2)CC(c2ccccc2C(F)(F)F)=NO1 (stereo not given),x,x,x,x,n,x
Nc1nc(N)nc(-c2ccc(Cl)c(Cl)c2)n1,22µM,n,n,n,n,n
COc1ccc(NC(=O)c2ccco2)cc1NC(=O)c1cccc(OC(C)C)c1,12.6µM,n,n,n,n,n
O=C(CSc1nccn1Cc1ccc(F)cc1)Nc1ccc2c(c1)OCCO2,n,n,x,x,n,x
CC(C)(C)N(NC(=O)Nc1cccc(F)c1)C(=O)c1ccccc1Cl,x,x,x,x,n,x
CC(C)c1ccc(NC(=O)CSC2=Nc3ccccc3C3=NC(CCC(=O)NC4CCCCC4)C(=O)N23)cc1 (stereo not given),n,n,x,x,n,x
CCOC(=O)c1c(CN2CCOCC2)n(-c2ccccc2)c2cc(Br)c(OC)cc12,16µM,n,n,n,n,n
Cc1ccnc(SC2CC(=O)N(c3ccc([N+](=O)[O-])cc3)C2=O)n1 (stereo not given),n,n,u,n,n,n
COc1ccc(Nc2ccccc2C(=O)O)cc1,n,n,n,n,n,n
CC1Cc2cc(S(=O)(=O)N(C)c3ccc(Br)cc3)ccc2N1C(=O)C1CC1 (stereo not given),n,n,x,x,u,x
COc1ccc(C2C3=C(NCCN=C3c3ccccc3)C(=O)N2c2ccccc2)c(OC)c1 (stereo not given),n[9.22 µM],n,n,-60,n,n
NS(=O)(=O)c1cccc(NC(=O)COC(=O)c2cc(Cl)ccc2[N+](=O)[O-])c1,n,n,n,n,n,n
C=C(c1ccc2nc(NC(=O)OC)[nH]c2c1)c1cccs1,20µM,n,x,n,x,n
Cc1ccc(-c2nc3cnccn3c2Nc2ccc(C(C)C)cc2)o1,x,x,x,x,x,n
O=C(O)CCCCCN1C(=O)C(O)=C(C(=O)/C=C/c2ccccc2)C1c1ccc2c(c1)OCO2 (stereo not given),n,n,n,n,35.5µM,n
O=C(Nc1ccc2c(c1)OCCO2)C(c1ccccc1F)n1c(=O)c(-c2cc3ccccc3[nH]2)nc2ccccc21 (stereo not given),n,n,x,x,n,n
O=C(Nc1ncc2c(n1)-c1ccccc1CC2)c1cccs1,u,n,n,n,n,n
CC1CCN(c2ccccc2NC(=S)NC(=O)C(C)(C)C)CC1,u,12.6µM,n,n,n,n
COc1cccc(C2=NO[C@@H]3C(=O)N(c4ccc5c(c4)OCCO5)C(=O)[C@H]23)c1OC,n,n,n,n,n,n
SMILES,TDP-43 yeast inh,Abeta yeast res,MmCpn inh,CCT chaperon mod,FUS suppressor,aSyn yeast inh
Cc1c(C(=O)N2CCOCC2)oc2ccc(S(=O)(=O)N3CCCC3)cc12,n,n,35.5µM,n,n,n
COc1ccc(-c2nnc(NC(=O)c3ccccc3C)o2)cc1,u,n,n,n,n,u
CCn1cc(/C=C(\NC(=O)c2ccc(OC)c(OC)c2)C(=O)NCCCN2CCOCC2)c2ccccc21,n,n,n,-81.2,n,n
O=C(c1ccccc1)n1ccc2ccc(-c3ccc4ccn(Cc5ccccc5)c4c3)cc21,x,x,x,x,n,x
CCOC(=O)Cn1cc(CN2C(C(=O)OC)CN(C3CC3)CCS2(=O)=O)nn1 (stereo not given),x,x,x,x,n,x
O=C(/C=C/c1cccc(Cl)c1)NCc1cccs1,18µM,n,n,n,n,n
CNc1ccc(/C=C2\C=Cc3ccccc32)cc1Cl,x,x,x,x,x,n
CCOc1ccc(S(=O)(=O)N(C(=O)c2ccncc2)c2ccc3oc(C)c(C(=O)OC)c3c2)cc1,n,n,x,x,u,x
CC(C)(C)c1nnc(NC(=O)C2CCN(C(=O)c3ccccc3)CC2)s1,x,x,x,x,x,n
CCOC(=O)N1CCN(C(=O)c2cnn(-c3cccc(F)c3)c2-n2cccc2)CC1,n,n,x,x,n,x
S=C(NC1CCCCC1)NC1CC2C=CC1C2 (stereo not given),n[1.82 µM],11µM,n,n,n,n
Cc1c(CCC(=O)N2CCC[C@H]2C(=O)O)c(=O)oc2cc3oc4c(c3cc12)CCCC4,20µM,n,n,n,u,n
CCOc1ccc(NC(=O)COC(=O)c2ccccc2OCc2ccccc2Br)cc1,x,x,x,x,x,n
O=C(Nc1c(O)c2ccccc2oc1=O)c1ccccc1Cl,2.51µM,n,x,x,n,x
S=C1NC(c2ccccc2)=CC(c2ccccc2)N1 (stereo not given),n,13µM,n,n,u,n
Cc1nc2nc(SCC(=O)NCCc3ccccc3)nn2c(C)c1Cc1c(F)cccc1Cl,22.4µM,n,x,x,u,x
CCOC(=O)N1CCN(C(=O)c2oc3ccc(S(=O)(=O)N4CCOCC4)cc3c2C)CC1,n,n,n,n,n,n
O=C(Nc1ccc2ccccc2c1)C(c1ccc(C(F)(F)F)cc1)n1c(=O)c(-c2cc3ccccc3[nH]2)nc2ccccc21 (stereo not given),u,n,x,x,n,n
O=C1c2ccccc2C(=O)N1CCc1c(-c2[nH]c3ccccc3c2CCN2C(=O)c3ccccc3C2=O)[nH]c2ccccc12,n,n,x,n,n,n
Cc1ccc(CCC(=O)Nc2ccc(C#N)cc2)o1,n,n,n,-103,n,n
Cc1cccc(-n2ccnc2SCC(=O)Nc2ccc3c(c2)OCCO3)c1,u,n,n,n,n,n
Cc1cc(C)nc(NC(=O)/C=C/c2ccccc2Cl)c1,13µM,n,n,n,x,n
O=C(c1cnn(-c2ccccc2)c1)c1cc(F)ccc1O,10µM,n,n,n,n,n
O=C(Nc1ccccc1C(F)(F)F)N1CCC(CN2CCc3ccccc3C2)CC1,n,n,x,x,n,x
O=C(NC(=S)Nc1ccccc1O)c1cncc(Br)c1,n,u,x,n,n,18µM
SMILES,TDP-43 yeast inh,Abeta yeast res,MmCpn inh,CCT chaperon mod,FUS suppressor,aSyn yeast inh
CCc1ccc(C2=CC(c3cccc(C)c3)n3c(nc4ccccc43)N2)cc1 (stereo not given),13µM,n,x,x,n,x
CC(Cc1cccs1)NC(=S)Nc1ccccc1 (stereo not given),n[0.397 µM],11µM,n,n,n,n
Cc1ccccc1CNC(=O)C1C2C=CC3(CN(Cc4ccccc4)C(=O)C13)O2 (stereo not given),x,x,x,x,n,x
O=S1(=O)c2c(cccc2N2CC[C@H](O)C2)O[C@H]2CCN1C2,x,x,x,x,n,x
O=C(NCC1CCOCC1)c1ccc(-c2ccc(F)c(F)c2)c2ccoc12,25µM,n,x,n,n,n
S=C(NCc1ccco1)N/N=C/c1ccc(Cl)cc1,22.4µM,n,n,n,x,n
